Consider 24 compounds from PubChem BioAssay (EPA / NIEHS).

Calls of active or inactive are those of the source. The calls were made as follows: active = hit-call score of the fitted dose curve at least 0.9, where 1 is the maximum; inactive = score below 0.9.

Assay [1] can be described thus: ATG_CRE_CIS: Attagene CIS-FACTORIAL HepG2 Assay for human cAMP Responsive Element (CRE) binding protein 3 (AID 2282926). To be noted: HepG2 CRE cis-reporter, Attagene multiplexed mRNA; actives raise or lower the signal. The method in brief:
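Endogenous CRE-binding activity in HepG2 is reported through a cis-regulated transfected reporter. Following a day of exposure, mRNA levels are determined by reverse transcription PCR and fluorescent fragment analysis; fits run in both directions versus DMSO.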

The target of assay [2] is CCAAT/enhancer-binding protein beta (Homo sapiens) (UniProt P17676). Kind of assay: ATG_C_EBP_CIS: Attagene CIS-FACTORIAL HepG2 Assay for human CCAAT/Enhancer Binding Protein (C/EBP) beta (AID 2282927). The note with it: HepG2 Attagene cis-factorial transcription factor reporter; actives raise or lower the signal. The method in brief:
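Following a 24 h incubation with test chemical, transfected HepG2 cells yielded RNA whose reporter transcripts were quantified by RT-PCR and fluorescent capillary electrophoresis, with DMSO serving as baseline for bidirectional fitting.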

Assay [3] can be described thus: ATG_CMV_CIS: Attagene CIS-FACTORIAL HepG2 Assay for human CMV (Internal Marker) (AID 2282928).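 Also: endpoint acts as a background internal control marker rather than a target.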 To be noted: HepG2 CMV promoter reporter, transcription factor profiling; actives raise or lower the signal. The method in brief: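 HepG2 cells transiently transfected with multiple cis-regulated reporter units; 24 h compound exposure. Reporter mRNA quantified by RT-PCR, 6-FAM primer-extension labeling, HpaI digestion and capillary electrophoresis; bidirectional fitting against DMSO baseline.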

Assay [4] can be described thus: ATG_DR4_LXR_CIS: Attagene CIS-FACTORIAL HepG2 Assay for human Liver X Receptor (LXR), DR4 submotif (AID 2282929). To be noted: HepG2 Attagene DR4 cis-reporter, mRNA transcription; actives raise or lower the signal. A digest of the protocol:
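Cells were transfected with multiple reporter transcription units, exposed to chemicals for 24 hours, then lysed for RNA. Reporter mRNA induction was measured by RT-PCR with capillary electrophoresis detection and fitted in both directions relative to DMSO.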

Assay [5] concerns the target Aryl hydrocarbon receptor (Homo sapiens) (UniProt P35869). Kind of assay: ATG_Ahr_CIS: Attagene CIS-FACTORIAL HepG2 Assay for human Aryl Hydrocarbon Receptor (Ahr) (AID 2282930). To be noted: HepG2 AhR cis-factorial reporter transcription; actives raise or lower the signal. A digest of the protocol:
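Values derive from bidirectional fitting against DMSO negative control. Underlying signal: cis-element reporter mRNA in transiently transfected HepG2, harvested 24 h post-dose and measured by RT-PCR plus capillary electrophoresis.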

The nature of assay [6]: ATG_AP_1_CIS: Attagene CIS-FACTORIAL HepG2 Assay for human Activator Protein 1 (AP-1) (AID 2282931). To be noted: HepG2 Attagene cis-factorial AP-1 reporter mRNA; actives raise or lower the signal. A digest of the protocol:
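Endogenous transcription-factor activity in human HepG2 liver cells is read through a cis-promoter reporter transcript, sampled 24 h after dosing. Detection uses RT-PCR with capillary electrophoresis; values come from bidirectional fitting relative to DMSO.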

Assay [7] is described as follows: ATG_BRE_CIS: Attagene CIS-FACTORIAL HepG2 Assay for human Bone Morphogenetic Protein (BMP) Response Element (BRE) (AID 2282933). The note with it: HepG2 BMP response element reporter, Attagene transcription factor profiling; actives raise or lower the signal. The method in brief:
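Multiplexed cis-reporter assay, HepG2, 24 h exposure. mRNA from reporter units quantified via RT-PCR/CE; DMSO baseline; bidirectional curve fit.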

Assay [8] addresses Retinoic acid receptor alpha (Homo sapiens) (UniProt P10276). In words: ATG_DR5_RAR_CIS: Attagene CIS-FACTORIAL HepG2 Assay for human Retinoic Acid Receptor Alpha (RARE), DR5 submotif (AID 2282934).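 As to AC50: reporter responds to endogenous RAR alpha beta and gamma in HepG2 not RARA alone.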 The note with it: HepG2 Attagene cis-factorial RARE DR5 reporter, mRNA; actives raise or lower the signal. A digest of the protocol: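 Endpoint fitted in both directions relative to DMSO as negative control. It reflects DR5 cis-element reporter mRNA induction in transiently transfected HepG2 cells, measured 24 h after dosing through RT-PCR and fluorescent capillary electrophoresis.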

The target in assay [9] is Transcription factor E2F1 (Homo sapiens) (UniProt Q01094). Kind of assay: ATG_E2F_CIS: Attagene CIS-FACTORIAL HepG2 Assay for human E2F Transcription Factor 1 (AID 2282935). The note with it: HepG2 Attagene cis-reporter, E2F reporter RNA transcripts; actives raise or lower the signal. The method in brief: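 Multiplexed cis-reporter assay: HepG2, transient transfection, 24 h dosing, mRNA quantitation by labeled RT-PCR and CE.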

Assay [10] can be described thus: ATG_AP_2_CIS: Attagene CIS-FACTORIAL HepG2 Assay for human Activator Protein 2 (AP-2) (AID 2282932). To be noted: HepG2 AP-2 cis-reporter, Attagene transcription factor profiling; actives raise or lower the signal. A digest of the protocol:
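Bidirectional curve fitting against DMSO was applied to reporter mRNA signals from HepG2 cells 24 h after dosing. Cis-promoter reporter units, transiently transfected, were read by RT-PCR plus capillary electrophoresis.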

Chain of CCAAT/enhancer-binding protein beta (Homo sapiens) (P17676 whole entry, looked up): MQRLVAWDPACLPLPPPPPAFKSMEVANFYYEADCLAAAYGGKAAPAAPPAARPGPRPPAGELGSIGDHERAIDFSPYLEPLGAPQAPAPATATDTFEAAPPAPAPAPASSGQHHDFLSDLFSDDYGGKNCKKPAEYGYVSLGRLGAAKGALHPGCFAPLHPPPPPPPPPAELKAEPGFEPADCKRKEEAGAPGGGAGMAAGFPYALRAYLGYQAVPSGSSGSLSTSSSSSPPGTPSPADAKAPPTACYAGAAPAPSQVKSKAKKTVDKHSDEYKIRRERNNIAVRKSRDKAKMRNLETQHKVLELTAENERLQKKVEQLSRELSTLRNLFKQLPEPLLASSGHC
Chain of Transcription factor E2F1 (Homo sapiens) (Q01094 whole entry, looked up): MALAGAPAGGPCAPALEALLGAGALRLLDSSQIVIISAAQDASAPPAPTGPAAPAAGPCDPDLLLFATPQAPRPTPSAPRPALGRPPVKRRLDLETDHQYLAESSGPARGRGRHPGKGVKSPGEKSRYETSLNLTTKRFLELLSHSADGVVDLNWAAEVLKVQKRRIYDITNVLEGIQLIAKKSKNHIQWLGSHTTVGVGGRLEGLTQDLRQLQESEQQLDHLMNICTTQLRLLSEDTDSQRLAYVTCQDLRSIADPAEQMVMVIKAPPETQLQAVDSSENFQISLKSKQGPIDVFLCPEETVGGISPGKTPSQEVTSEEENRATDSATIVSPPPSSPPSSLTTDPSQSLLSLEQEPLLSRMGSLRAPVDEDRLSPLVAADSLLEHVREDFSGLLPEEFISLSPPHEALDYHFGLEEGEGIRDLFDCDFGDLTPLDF
Chain of Aryl hydrocarbon receptor (Homo sapiens) (P35869 whole entry, looked up): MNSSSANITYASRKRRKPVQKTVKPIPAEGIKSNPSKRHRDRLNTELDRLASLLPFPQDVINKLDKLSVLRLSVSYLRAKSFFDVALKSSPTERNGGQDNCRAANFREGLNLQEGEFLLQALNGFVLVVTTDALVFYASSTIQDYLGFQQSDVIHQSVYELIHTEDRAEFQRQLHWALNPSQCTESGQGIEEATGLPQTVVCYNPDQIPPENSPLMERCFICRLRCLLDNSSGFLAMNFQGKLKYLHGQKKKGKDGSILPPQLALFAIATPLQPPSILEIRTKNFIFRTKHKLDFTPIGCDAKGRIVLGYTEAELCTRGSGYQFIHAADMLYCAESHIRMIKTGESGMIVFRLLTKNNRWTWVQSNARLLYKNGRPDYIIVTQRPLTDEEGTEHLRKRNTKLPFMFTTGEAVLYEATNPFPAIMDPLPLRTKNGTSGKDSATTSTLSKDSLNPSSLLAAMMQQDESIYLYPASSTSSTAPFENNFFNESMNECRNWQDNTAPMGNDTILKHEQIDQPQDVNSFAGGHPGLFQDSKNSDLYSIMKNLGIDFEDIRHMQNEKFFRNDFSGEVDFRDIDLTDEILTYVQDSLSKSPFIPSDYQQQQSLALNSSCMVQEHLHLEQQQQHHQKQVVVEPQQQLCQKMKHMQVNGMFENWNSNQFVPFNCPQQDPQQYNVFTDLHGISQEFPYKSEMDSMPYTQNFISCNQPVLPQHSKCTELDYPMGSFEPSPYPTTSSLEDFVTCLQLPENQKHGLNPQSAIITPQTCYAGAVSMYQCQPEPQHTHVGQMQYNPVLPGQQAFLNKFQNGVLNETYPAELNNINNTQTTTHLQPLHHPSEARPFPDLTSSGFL
Chain of Retinoic acid receptor alpha (Homo sapiens) (P10276 whole entry, looked up): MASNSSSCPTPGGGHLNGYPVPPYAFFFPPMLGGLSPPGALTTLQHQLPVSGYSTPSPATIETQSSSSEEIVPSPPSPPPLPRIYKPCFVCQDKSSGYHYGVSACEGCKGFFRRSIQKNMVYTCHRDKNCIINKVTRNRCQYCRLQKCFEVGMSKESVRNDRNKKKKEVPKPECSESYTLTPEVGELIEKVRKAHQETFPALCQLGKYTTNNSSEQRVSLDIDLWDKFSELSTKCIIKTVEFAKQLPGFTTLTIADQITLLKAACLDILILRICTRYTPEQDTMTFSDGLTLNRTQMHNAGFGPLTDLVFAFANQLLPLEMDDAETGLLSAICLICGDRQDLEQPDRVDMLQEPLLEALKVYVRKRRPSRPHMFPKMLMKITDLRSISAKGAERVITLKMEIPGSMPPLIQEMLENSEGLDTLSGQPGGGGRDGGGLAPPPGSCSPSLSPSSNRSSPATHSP

For `Cc1ccc([N+](=O)[O-])cc1S(=O)(=O)O`, the result in [1], in [2], in [3], in assay [4], in assay [5] and in assay [6] was inactive. Also, the outcome in [7] and in [8] was inactive.
Take `O=C(OCC1CCC2OC2C1)C1CCC2OC2C1` (configuration not stated): the compound was classed as inactive in assay [1], in assay [2], in assay [3], in assay [4], in [5] and in [6]. For the same compound, the call in [7], in assay [8] and in assay [9] was inactive.
In general, AC50 refers to the concentration at which the activity in the assay is half-maximal. Turning to `CC(C)c1ccc2cc(C(C)C)ccc2c1`, the AC50 in assay [1] is 62 µM (active); in assay [2], 64.6 µM (active); in [3] it was 45.5 µM (active); in [5] it was 135 µM (active); in assay [6], 55.8 µM (active); in assay [8], 67 µM (active). Further, the result in assay [4] and in [10] was inactive.
Consider `[Cl][Bi]([Cl])([c]1ccccc1)([c]1ccccc1)[c]1ccccc1`, for which the values for the AC50 in assay [1], in [4] and in assay [6] were 6.38 µM (active), 3.07 µM (active) and 5.85 µM (active), respectively. Further, the result in assay [2], in assay [3], in [5], in assay [10], in [8] and in assay [9] was inactive.
Consider `O=C1OC(=O)c2cc(Oc3ccc4c(c3)C(=O)OC4=O)ccc21`, for which the result in [1], in assay [2], in [3], in [4], in [5] and in [6] was inactive. The result in [10], in assay [8] and in assay [9] was inactive.
For `CC(C)(C)C1CCCCC1=O` (configuration not stated), the outcome in assay [1], in assay [2], in [3], in [4], in assay [5] and in assay [6] was inactive. For the same compound, the compound was called inactive in assay [10], in [8] and in [9].
As to `CO[Si](CCC1CCC2OC2C1)(OC)OC` (configuration not stated), the result in [1], in [2], in [3], in [4], in assay [5] and in [6] was inactive. Further, the call in assay [10], in assay [7], in assay [8] and in assay [9] was inactive.
In the case of `Nc1ncn([C@@H]2O[C@H](CO)[C@@H](O)[C@H]2O)c(=O)n1`, the values for the AC50 in [1] and in [2] were 9.4 µM (active) and 15.4 µM (active), respectively. The compound was classed as inactive in assay [3], in assay [4], in assay [5], in assay [6], in assay [10] and in [8].
Turning to `C=C[C@](C)(O)CC[C@@H]1[C@@]2(C)CCCC(C)(C)[C@@H]2CC[C@@]1(C)O`, the compound was called inactive in assay [1], in [2], in [3], in [4], in [5] and in assay [6]. The result in assay [10], in assay [8] and in assay [9] was inactive.
For the compound `CC(C)c1ccc(C#N)cc1`, the result in assay [1], in assay [2], in assay [3], in [4], in [5] and in [6] was inactive. In addition, the result in assay [7] and in assay [8] was inactive.
For `COc1ccc(NC(C)=O)cc1N`, the outcome in [1], in [2], in assay [3], in assay [4], in [6] and in [10] was inactive. Besides, the compound was classed as inactive in assay [8] and in assay [9]. Moreover, in [5], the AC50 is 50.4 µM (active).
Regarding `Cc1ccc(C(C)c2ccc(C)c(C)c2)cc1C`, the compound was classed as inactive in [1], in assay [2], in [5], in assay [7] and in assay [8]. Further, the AC50 in [3] was 40.9 µM (active); in [4] it was 117 µM (active); in assay [6], 48.7 µM (active).
Take `CCCCC/C=C\CCC=O`: the compound was called inactive in assay [1], in assay [2], in assay [3], in [4], in [5] and in [6]. Besides, the compound was classed as inactive in [7], in assay [8] and in assay [9].
On to `COCC(C)N` (configuration not stated), for which the compound was classed as inactive in assay [1], in assay [2], in assay [3], in assay [4], in assay [5] and in assay [6]. The call in assay [7], in assay [8] and in assay [9] was inactive.
On to `O=CC1CC1`, for which the compound was classed as inactive in assay [1], in [2], in [3], in assay [4], in assay [6] and in assay [7]. Further, the outcome in assay [8] and in assay [9] was inactive. In addition, the AC50 in assay [5] was 0.119 µM (active).
As to `C=C(C)[C@H]1CC=C(C)CC1`, the result in [1], in assay [2], in assay [3], in assay [4], in assay [5] and in assay [6] was inactive. For the same compound, the compound was classed as inactive in assay [10], in assay [7] and in assay [9].
Turning to `CC=CC(F)(F)C(F)(F)C(F)(F)F`, the compound was called inactive in [1], in assay [2], in assay [3], in assay [4], in [5] and in assay [6]. In addition, the outcome in assay [7], in assay [8] and in assay [9] was inactive.
Consider `Cc1cccc(OCCOc2cccc(C)c2)c1`, for which the result in assay [1], in [2], in assay [3], in [4], in [5] and in assay [6] was inactive. The call in assay [10] and in [8] was inactive.
On to `CN(C)CCCN(C)C`, for which the result in assay [1], in [2], in assay [3], in [4], in assay [5] and in assay [6] was inactive. For the same compound, the compound was called inactive in assay [7], in assay [8] and in assay [9].
As for `CC(C)(C)C(=O)CCc1ccc(Cl)cc1`, the outcome in [1], in assay [2], in assay [3], in assay [4], in assay [5] and in [6] was inactive. The result in assay [7], in [8] and in assay [9] was inactive.
In the case of `Cc1oncc1C(=O)Nc1ccc(C(F)(F)F)cc1`, the outcome in assay [1], in assay [2], in assay [3], in assay [4], in [10] and in [8] was inactive. Also, the compound was classed as inactive in assay [9]. The AC50 was 8.59 µM (active) in [5] and 100 µM (active) in assay [6].
As for `CC(C)(c1cc(Br)c(OCCO)c(Br)c1)c1cc(Br)c(OCCO)c(Br)c1`, the AC50 in assay [1] was 38.7 µM (active); in [2], 45.3 µM (active); in [3], 36.7 µM (active); in assay [4], 15.6 µM (active); in [6], 36.6 µM (active); in [8], 0.22 µM (active). Further, the AC50 in assay [9] is 36 µM (active). For the same compound, the outcome in assay [5] and in assay [7] was inactive.
For `FC(F)(F)C(=NOCC1OCCO1)c1ccc(Cl)cc1`, the outcome in [1], in [2], in [3], in assay [5], in assay [6] and in assay [8] was inactive. Also, the compound was classed as inactive in assay [9]. Further, the values for the AC50 in assay [4] and in assay [7] were 38.1 µM (active) and 150 µM (active), respectively.
As to `CCOC(=O)CC(C(C)=O)C(C)=O`, the compound was called inactive in assay [1], in [2], in [3], in assay [4], in [5] and in assay [6]. Besides, the compound was classed as inactive in [10], in assay [7], in assay [8] and in [9].
